# U2OS ROS induce = cancer cell ROS induction; U2OS ROS induction, H2DCF-DA fluorescence; ROS induction (% of piperlongumine), % at 10 µM; 46,000 tested, 2% active; in the data active = ROS induction above about 79%, passing the limit was not always enough;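 also: 0% = DMSO vehicle median and 100% = reference compound median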
# Numbers without * were called inactive. Only a selection was taken, and hits are over-represented in it overall.
SMILES,U2OS ROS induce
C[C@@H]1CN([C@H](C)CO)C(=O)CCCn2cc(nn2)CO[C@H]1CN(C)S(=O)(=O)c1cn(C)cn1,-8
COc1ccc(OC(=O)N(C)C[C@H]2OCc3cn(nn3)CCCC(=O)N([C@@H](C)CO)C[C@@H]2C)cc1,15
C=CCn1c2ccccc2c2nnc(SC(CC)C(=O)Nc3nc4c(s3)CCCC4)nc21 (stereo unspecified),37
CC(C)S(=O)(=O)N1CCN(Cc2ccc(OCCO)cc2)CC1,13
Cc1ccc(C(=O)Oc2ccc(C3SCCS3)cc2)cc1,3
C[C@@H]1CN([C@H](C)CO)C(=O)c2cccc(NC(=O)Nc3cccc4ccccc34)c2O[C@@H]1CN(C)S(=O)(=O)c1ccc(Cl)cc1,-3
CCOc1ccc([C@H]2[C@@H]3CN(Cc4ccccc4)CC=C3C(C#N)=C(N)C2(C#N)C#N)cc1,48
CCCn1c2ccccc2c2nnc(SCC(=O)N3c4ccccc4Sc4ccccc43)nc21,0
O=C(CSc1nc2ccccc2c(=O)[nH]1)Nc1ccc2c(c1)OCCO2,7
CCCCn1c(SCC(=O)NCc2ccccc2)nc2c(sc3ccccc32)c1=O,3
COc1ccc2c(c1)C(=O)/C(=C/c1ccc(N(C)C)cc1)CC2,122*
C[C@@H]1CN([C@@H](C)CO)C(=O)c2cccc(NC(=O)Nc3ccc4c(c3)OCO4)c2O[C@H]1CN(C)C(=O)Nc1ccc(C(F)(F)F)cc1,8
CCOC(=O)c1nnn2c1nc(N(Cc1ccccc1)Cc1ccccc1)c1ccccc12,173*
C[C@H]1CN([C@@H](C)CO)C(=O)c2cccc(NS(=O)(=O)c3cn(C)cn3)c2O[C@@H]1CN(C)C(=O)Nc1ccc(C(F)(F)F)cc1,0
Cc1cc(C(=O)Nc2cccc3c2O[C@@H](CN(C)Cc2ccccc2)[C@@H](C)CN([C@@H](C)CO)C3=O)n(C)n1,-5
CC(C)NC(=O)Nc1ccc2c(c1)C(=O)N([C@H](C)CO)C[C@H](C)[C@H](CN(C)S(C)(=O)=O)O2,-20
C[C@@H]1CN([C@H](C)CO)C(=O)Cc2cc(NS(=O)(=O)c3ccccc3)ccc2O[C@H]1CN(C)S(=O)(=O)c1ccc(Cl)cc1,28
CC1CCCC(Nc2c(-c3ccc(Cl)cc3)nc3c(C#N)c[nH]n23)C1C (stereo unspecified),-2
Cc1cc(-c2c(C(=O)Sc3ccccc3)c(C)nn2-c2ccccc2)no1,56
COc1ccc(NC(=O)CSc2nc3scc(C)c3c(=O)[nH]2)cc1,91*
C[C@H]1CN([C@@H](C)CO)C(=O)Cc2cc(NS(=O)(=O)c3ccc(Cl)cc3)ccc2O[C@@H]1CN(C)S(=O)(=O)c1ccc(Cl)cc1,84*
N#Cc1cc2c(=O)n3ccccc3nc2n(C2CCCC2)c1=N,5
Cc1cc(C)c(NC(=O)CN(C2CCCCC2)S(=O)(=O)c2ccc(Br)cc2)c(C)c1,11
C[C@@H]1CCCCO[C@@H](CN(C)Cc2ccc(C(=O)O)cc2)[C@@H](C)CN([C@H](C)CO)C(=O)c2cc(NC(=O)CCC(F)(F)F)ccc2O1,2
CCCn1c2ccccc2c2nnc(SCCCC(=O)c3ccc4c(c3)OCCO4)nc21,142*
SMILES,U2OS ROS induce
COCCOC(=O)N1C(=O)[C@@]2(c3cc(C#Cc4ccc(OC)cc4)ccc31)[C@H](c1ccccc1OCCO)N1[C@H](c3ccccc3)[C@H](c3ccccc3)OC(=O)[C@H]1[C@@H]2C(=O)NC[C@H](O)c1ccccc1,22
CC1(C)CC(=O)C(C(=S)Nc2ccccc2)=C(NCc2ccccc2)C1,32
C=CCN1C(=O)[C@@]2(O[C@@H](CCO)[C@H]([Si](C)(C)c3ccc(OC)cc3)[C@H]2C)c2cc(I)ccc21,94*
COc1ccc(-c2cc(C(F)(F)F)n3nc(C(=O)NCc4ccco4)cc3n2)cc1OC,33
C[C@@H]1CN([C@@H](C)CO)C(=O)c2cccc(NS(=O)(=O)c3cn(C)cn3)c2O[C@@H]1CN(C)Cc1ccc(Oc2ccccc2)cc1,-3
O=C(CSc1ncccn1)Nc1ccc(Cl)cc1Cl,-35
C[C@@H]1CN([C@@H](C)CO)C(=O)c2cc(NS(=O)(=O)c3cccs3)ccc2O[C@H]1CN(C)CC1CC1,14
O=C(NC(c1ccccc1)c1ccccc1)c1ccccc1Cl,-16
C[C@@H]1CN([C@@H](C)CO)C(=O)Cc2cc(NC(=O)Nc3ccccc3)ccc2O[C@@H]1CN(C)CC1CCCCC1,95*
COc1ccc(CN(C)C[C@@H]2Oc3c(NC(=O)Nc4ccc(OC)cc4)cccc3C(=O)N([C@@H](C)CO)C[C@@H]2C)cc1,-4
COc1ccc(S(=O)(=O)N(C)C[C@@H]2Oc3ccc(NC(=O)CCC(F)(F)F)cc3C(=O)N([C@H](C)CO)C[C@H]2C)cc1,-8
CNC[C@H]1Oc2ccc(NS(=O)(=O)c3c(C)noc3C)cc2CC(=O)N([C@@H](C)CO)C[C@H]1C,7
COCCOC(=O)N1C(=O)[C@@]2(c3ccccc31)[C@H](c1ccc(O)cc1)N1[C@H](c3ccccc3)[C@H](c3ccccc3)OC(=O)[C@H]1[C@@H]2C(=O)N1CCc2cc(OC)c(OC)cc2C1,11
O=C(NCc1ccccc1)c1ccc2c(=O)n(CCC3=CCCCC3)c(=O)[nH]c2c1,44
C[C@H]1CN([C@@H](C)CO)C(=O)Cc2cc(NC(=O)Nc3ccc4c(c3)OCO4)ccc2O[C@H]1CN(C)C(=O)Nc1ccc2c(c1)OCO2,0
COc1ccc(CN(C)C[C@H]2Oc3ccc(NC(=O)Cc4cn(C)c5ccccc45)cc3CC(=O)N([C@H](C)CO)C[C@H]2C)cc1,45
CC(=O)NC(c1cccc([N+](=O)[O-])c1)c1c(O)ccc2ccccc12 (stereo unspecified),-14
Cc1csc2c(SCC(O)C(F)(F)F)ncnc12 (stereo unspecified),3
CC1CCN(S(=O)(=O)c2cc(Br)cnc2N)CC1,-10
CC1(C)Cc2nc(-c3ccccc3)nc(SCC(=O)Nc3ccc(Br)cc3)c2CO1,113*
O=C(CSc1nc2ccccc2s1)c1ccc2c(c1)OCCO2,-15
Cc1[nH]n(-c2ccccc2)c(=O)c1Cc1c(Cl)cccc1Cl,-3
C[C@@H]1CCCCO[C@H](CN(C)C(=O)Nc2ccc3c(c2)OCO3)[C@@H](C)CN([C@H](C)CO)C(=O)c2cc(NC(=O)CCC(F)(F)F)ccc2O1,-6
O=C(Nc1ccc2c(c1)OCO2)C(=S)NCc1ccccc1,10
CC(C)c1cc(Br)ccc1NC(=O)CSc1n[nH]c(-c2ccc(Cl)cc2)n1,4
CCC(=O)Nc1ccccc1-c1nnc(SCc2ccccc2)[nH]c1=O,50

# Screening data as filed in PubChem BioAssay.
